Where a chain is given by its changes, count along the chain named. The full ranking holds about 5,800 sequences; the median of “enrichment r” is about 0.54, and the highest 2% start at about 16. The entries come from a sample that favours the highest values as a whole.
B1: chr18:55226207:55226308:-|3pUTR|ENSG00000196628|unk|FALSE|unique (ssRNA)
RNA: GGGAGUUCUACAGUCCGACGAUCAUUUUUACAGCCACACAAUUCUUGGCAUGUAUUAAGAAAAAAAAAAAUCCCUGUUCAAGUAGUUUUUCCACCUAUCAGCACUGAGUAAAUGCCAUAAAUCCAUUGAAAUGGUCUAAAUGUCAACAGAGGAUUGAGCAUCA
B2: chr16:21655520:21655610:+|3pUTR|ENSG00000197006|msi1_unk|total|mutant (ssRNA)
RNA: GGGAGUUCUACAGUCCGACGAUCUCUGUGUUCACAAUUACGUGAAGGGAGGACCCUUGGGGACCGCCAUUCUAAAUAUCAUGCCGGAAUUUAAAAAGCCAAAAUACUAAUUAUUUCUUUGCCGUGUGUAAAGGAAUGUUUUUACAACAGAGGAUUGAGCAUCA
B3: ENSG00000151612:stop:overlap|stop_codon|ENSG00000151612|stop_codon|NA|stop_codon (ssRNA)
RNA: GGGAGUUCUACAGUCCGACGAUCCAGGCCUGUUGGAGAAGGAAGCCAGCAGUGAGGGGGAUUGCAAAGUAGAGAGAGGUUGGUAGAACUGUGGACUGUGAAGAGAUCGAGAAUAGCACAGUUAACUAGGCAUUUGCCUUCGGCCAACAGAGGAUUGAGCAUCA
B4: ENSG00000136451:be:win_551|CDS|ENSG00000136451|bound_else_gene|NA|bound_elsewhere_windowed (ssRNA)
RNA: GGGAGUUCUACAGUCCGACGAUCGAGAUGUGUACCAUCUCAAUCGACACAAGCUCUCCCAUUCAGAUGAGAAACCCUUUGAGUGUCCUAUUUGUAAUCAGCGCUUCAAGAGGAAGGACCGGAUGACUUACCAUGUGAGGUCUCCAACAGAGGAUUGAGCAUCA
B5: chr6:134965076:134965177:-|3pUTR|ENSG00000112339|unk|total|mutant (ssRNA)
RNA: GGGAGUUCUACAGUCCGACGAUCAAAGGAACAAUGUGCAAUUGAUAUGUUUUCCGAUGAGAGAGAAAAAUUAAAGCUAAAAUCCGCUGCAAAGAAGUAUUAAUAAUCACCUCUGCAAAAAUUCUAAGUUGCCAACUGGCAAAGCAACAGAGGAUUGAGCAUCA
B6: chr19:811491:811550:+|3pUTR|ENSG00000011304|msi1_unk|FALSE|overlapping (ssRNA)
RNA: GGGAGUUCUACAGUCCGACGAUCUAGCAAUAUUUCCAGUUGACCAAAUAUUCUAAUCUUUUUUCAUUUAUAUGCAAAAGAAAUAGUUUUAAGUAACUUUUUAUAGCAAGAUGAUACAAUGGUAUGAGUGUAAUCUAAACUUCCCAACAGAGGAUUGAGCAUCA
B7: chr7:111727939:111728040:-|3pUTR|ENSG00000128512|unk|total|mutant (ssRNA)
RNA: GGGAGUUCUACAGUCCGACGAUCAAGUGGUAAACCGUGAUAAAGACUCCUUUUGUACCUUUUUAUGUUCACUUUUUUUUAUACCGUUUAAUCUUAAAACCAAUACGAUAUUGUCAAACGAUACAAUGUGUGACAAUGUUGUAUCAACAGAGGAUUGAGCAUCA
B8: chr7:111727939:111728040:-|3pUTR|ENSG00000128512|unk|FALSE|unique (ssRNA)
RNA: B7 RNA with C34U, C35A, C83U, C84A
B9: ENSG00000070961:be:win_4701|3pUTR|ENSG00000070961|bound_else_gene|NA|bound_elsewhere_windowed (ssRNA)
RNA: GGGAGUUCUACAGUCCGACGAUCUUUUCUAAUCUUUAGAGACCUUCACACAGCAUGAGGGCUGUUGGCAUUUUGAAAAAGGUUAAUAAGUAGAAGCAUACAUGUUUUCCUUUUGUUUUUGAAACUUGUUUGUAAACAUAAAUACAACAGAGGAUUGAGCAUCA
B10: ENSG00000070961:be:win_4651|3pUTR|ENSG00000070961|bound_else_gene|NA|bound_elsewhere_windowed (ssRNA)
RNA: GGGAGUUCUACAGUCCGACGAUCACAUGUUAGUUUAGUGAUGUCUUGGUGAACUGUGAGUGAACUGUAUUGAUUUUUCUAAUCUUUAGAGACCUUCACACAGCAUGAGGGCUGUUGGCAUUUUGAAAAAGGUUAAUAAGUAGACAACAGAGGAUUGAGCAUCA
B11: ENSG00000070961:be:win_4601|3pUTR|ENSG00000070961|bound_else_gene|NA|bound_elsewhere_windowed (ssRNA)
RNA: GGGAGUUCUACAGUCCGACGAUCUCAGACUAUCAAACUACAAGAGAACCUUAGUCUUUUUUGUUUUUGUCUAAACAUGUUAGUUUAGUGAUGUCUUGGUGAACUGUGAGUGAACUGUAUUGAUUUUUCUAAUCUUUAGAGACCCAACAGAGGAUUGAGCAUCA

Each binder was assayed against MSI1 full-length (mouse, UniProt Q61474 1-362) (assay: nsRBNS (natural sequence RNA bind-n-seq); RBNS binding buffer (assumed for nsRBNS): 25 mM Tris pH 7.5, 150 mM KCl, 3 mM MgCl2, 0.01% Triton X-100, 500 ug/ml BSA, 20 U/ml SUPERase-In, 4 C; UNK is unkempt and MSI1 is Musashi-1; names of the RNAs are library labels; protein concentration not given here; high values mean tight binding).
MSI1 full-length, sequence (Q61474 whole entry): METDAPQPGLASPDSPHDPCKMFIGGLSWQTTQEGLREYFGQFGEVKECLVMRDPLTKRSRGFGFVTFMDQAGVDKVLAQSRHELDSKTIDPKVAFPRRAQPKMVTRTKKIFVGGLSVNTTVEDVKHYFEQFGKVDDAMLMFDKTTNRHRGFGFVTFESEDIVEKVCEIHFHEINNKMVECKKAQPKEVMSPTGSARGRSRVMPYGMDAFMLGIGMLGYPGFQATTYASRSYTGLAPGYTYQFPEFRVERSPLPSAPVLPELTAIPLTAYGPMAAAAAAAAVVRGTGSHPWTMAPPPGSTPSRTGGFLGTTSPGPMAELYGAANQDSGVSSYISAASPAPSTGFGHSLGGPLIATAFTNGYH

Which binding signal does the source give for B1 here?
The binding signal was 0.374 enrichment R.

For B2, which binding signal is on record?
The binding signal was 0.282 enrichment R.

B3 was tested. Which binding signal did it give?
The binding signal was 3.25 enrichment R.

How did the binding signal turn out when B4 was run?
Its binding signal is 0.307 enrichment R.

B5 was tested. Which binding signal did it give?
The binding signal was 0.346 enrichment R.

B6 was tested. Which binding signal did it give?
The binding signal was 0.9 enrichment R.

How did the binding signal turn out when B7 was run?
The binding signal was 3.05 enrichment R.

For B8, which binding signal is on record?
Its binding signal is 37.8 enrichment R.

How did the binding signal turn out when B9 was run?
Its binding signal is 0.664 enrichment R.

With B10 as the binder, how does the binding signal read?
Its binding signal is 28.3 enrichment R.

With B11 as the binder, how does the binding signal read?
Its binding signal is 3.69 enrichment R.

— PMC12136788
